D2 ag-1 = D2 dopamine receptor (human) agonism | AID 485358 | P14416 | hit rate 0.53% among 340,000 | HEK293 T-REx D2 cells, calcium flux agonist mode | activation, % at 2 µM;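 active = activation over 3 SD above normal in the single-dose calcium agonist read, cut at about 30% in these data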
Target sequence (P14416 whole entry, looked up): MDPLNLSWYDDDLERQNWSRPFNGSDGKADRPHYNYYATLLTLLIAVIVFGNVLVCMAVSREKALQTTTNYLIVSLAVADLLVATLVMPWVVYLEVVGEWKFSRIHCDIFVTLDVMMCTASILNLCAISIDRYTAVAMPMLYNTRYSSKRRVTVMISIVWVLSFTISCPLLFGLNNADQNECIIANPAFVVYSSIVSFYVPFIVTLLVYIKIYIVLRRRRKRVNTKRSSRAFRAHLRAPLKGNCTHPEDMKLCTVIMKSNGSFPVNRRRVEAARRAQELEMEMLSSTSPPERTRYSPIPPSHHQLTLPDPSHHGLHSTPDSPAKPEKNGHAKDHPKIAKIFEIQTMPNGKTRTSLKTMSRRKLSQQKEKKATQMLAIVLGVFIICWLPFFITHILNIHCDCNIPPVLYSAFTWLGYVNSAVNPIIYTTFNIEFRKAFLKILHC
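Calcium-flux readout, 1 cycle/sec over 180 s following compound pin transfer, in inducible HEK293 Trex D2 cells (force-coupled); dopamine controls included. Positive calcium responses during this window marked compounds as potential agonists.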
D2 PAM-1 = human D2 receptor positive allosteric modulation; potentiation, % (concentration not given with the values); P14416; hit rate 0.23% among 360,000; DiscoveRx D2 beta-arrestin cells, luminescence, 90 min; 100% = 57 uM dopamine signal; in the data active = potentiation above about 50%; inconclusive = mostly about 30% to 49%
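PathHunter beta-arrestin assay in DiscoveRx D2 cells. Compounds were added with an EC20 of dopamine (50 nM final) for 90 min at 37 deg C. Luminescence was read 1 h after detection reagent, with 57 uM dopamine as the EC100 control.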
D2 antagonist = antagonizes the human D2 dopamine receptor; hit rate 2% among 340,000; AID 485344; HEK293 TREx D2 cells, calcium flux, dopamine EC80; P14416; inhibition, % at 10 µM; in the data active = inhibition above about 30%; inactive = below that, where a call was filed
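Calcium flux kinetic readout in an inducible HEK293 TREx D2 line plated overnight at 30 C. After 180 s compound exposure, an EC80 dopamine challenge follows with another 180 s kinetic read to detect antagonism.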
D2 PAM-2 = positively modulates the human D2 dopamine receptor allosterically. P14416. HEK293 T-REx D2, calcium flux, EC20 dopamine potentiation. potentiation, % at 10 µM. hit rate 0.34% among 340,000;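 active = potentiation over 3 SD above the plate norm, cut at about 30% in these data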
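Using a no-wash calcium dye in inducible, force-coupled HEK293 Trex cells expressing D2, we tracked fluorescence each second for 180 s after compound, then for 180 s after EC20 dopamine to detect augmented signalling.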
D2 ag-2 = activates the human D2 dopamine receptor; P14416; DiscoveRx PathHunter D2 beta-arrestin, luminescence, 90 min; 100% = 57 uM dopamine signal; activation, % (concentration not given with the values); hit rate 0.084% among 360,000; AID 624465; in the data active = activation above about 40%; inconclusive = between about 15% and that limit
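DiscoveRx PathHunter D2 beta-arrestin cells (2,100/well) attached overnight, then compound-stimulated 90 min at 37 C in HBSS/10 mM HEPES/0.1% Tween-20 buffer; beta-galactosidase complementation read by luminescence after 1 h at ambient temperature. Dopamine 57 uM final (EC100) as control.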
Of the large screens only hits and unclear results are named; the others gave an inactive call. The list is not random: actives were taken first. Their share in the collection is about 2.4%.

COc1ccc(OCC(O)CNC(=O)Nc2cc(F)ccc2C)cc1 (configuration not stated)	D2 antagonist 38
O=C(Nc1cccc(-n2cnnn2)c1)c1ccc(C(F)(F)F)cc1	D2 antagonist 57
CCOC(=O)c1cccc(NC(=O)C2CCN(S(=O)(=O)c3cn(C)cn3)CC2)c1	none (no result: D2 PAM-1, D2 antagonist, D2 ag-2)
CC(C)N1C(=O)c2ccccc2C1C(=O)NC1CCCCCC1 (configuration not stated)	D2 PAM-2 31.3
COc1ccccc1C(=O)Nc1nc2ccccc2[nH]1	none
CCC(C)(C)n1nnnc1C(c1ccc(O)c(OC)c1)N1CCc2ccccc2C1 (configuration not stated)	D2 antagonist 35
COc1ccc(Cl)cc1NC(=O)C1CCN(C(=O)C2CC(=O)N(c3ccc(C)cc3)C2)CC1 (configuration not stated)	D2 antagonist 37
Cc1c(C)c2c(OCC(=O)NCC(=O)NCC(=O)O)cc3c(c2oc1=O)CCC(C)(C)O3	D2 PAM-2 30
Cc1cc(NC(=O)CN2C(=O)N(C)C3(CCCCC3)C2=O)ccc1Br	D2 antagonist 33
Nc1nnc(-c2ccccc2F)s1	D2 antagonist 44.9
COc1cc(C(=O)Nc2cccc(OCc3cc(=O)n4c(C)csc4n3)c2)cc(OC)c1OC	none (no result: D2 PAM-1, D2 antagonist, D2 PAM-2, D2 ag-2)
COc1ccc(-c2nc3cc(NC(=O)c4ccc(C)cc4)ccc3o2)cc1Cl	none (no result: D2 ag-1, D2 PAM-1, D2 antagonist, D2 ag-2)
CCCOc1ccc(N2C(=O)CC(NNC(=O)c3ccc(COc4ccccc4)o3)C2=O)cc1 (configuration not stated)	none
CCCCn1c(N)c(N(CC(C)C)C(=O)c2cccc(OCc3ccccc3)c2)c(=O)[nH]c1=O	D2 PAM-2 30
CC1OC(O[C@H]2CC[C@]3(C)C4C=C[C@]56OC[C@@]7(CC[C@@H](C)[C@H](C)C75)[C@H](O)C[C@@]6(C)[C@]4(C)CC[C@H]3C2(C)C)C(OC2OC(CO)C(O)C(O)C2OC2OCC(O)C(O)C2O)C(O)C1O (some centres not stated)	D2 ag-1 43, D2 antagonist 35 (no result: D2 PAM-1, D2 ag-2)
CCN1CCCC1CNC(=O)c1ccc(Sc2ccccc2Cl)c([N+](=O)[O-])c1 (configuration not stated)	D2 antagonist 72
Cc1cc(C(C)(C)C)ccc1OC(=O)C1=CC=CN2CCS(=O)(=O)N=C12	D2 antagonist 40.2
N/C(=N\OC(=O)c1ccc2ccccc2c1)c1cccc([N+](=O)[O-])c1	D2 PAM-1 107.6, D2 ag-2 inconclusive
Cc1ccc(NC(=O)Cn2ccn(-c3ccccc3)c(=O)c2=O)cc1	none (no result: D2 PAM-1, D2 antagonist, D2 ag-2)
O=C(Cc1ccccc1)Nc1c(C(=O)Nc2ccccc2F)oc2ccccc12	none (no result: D2 PAM-1, D2 antagonist, D2 ag-2)
CC1CCc2cc(F)ccc2N1C(=O)C12CCC(C)(C(=O)O1)C2(C)C (configuration not stated)	D2 antagonist 32
CCOC(=O)C1(CCOc2ccccc2)CCN(S(=O)(=O)N(C)C)CC1	D2 antagonist 42.9
Clc1cccc(OCCN2CCCC2)c1	none
COc1ccc2nc(NC(=O)C3CC(=O)N(c4ccccc4)C3)sc2c1 (configuration not stated)	D2 antagonist 31
CCOC(=O)c1[nH]c(C)c(C(=O)N2CCOCC2)c1C	none
O=C1CC(N2CCOCC2)C(=O)N1Cc1ccc(N2CCCC2=O)cc1 (configuration not stated)	none
Cc1ccc(CCNC(=O)C2CCCN(S(=O)(=O)c3ccc4c(c3)oc(=O)n4C)C2)cc1 (configuration not stated)	none (no result: D2 ag-1, D2 PAM-1, D2 antagonist, D2 ag-2)
COCC(=O)N/N=C/c1c(C)[nH]n(-c2ccccc2)c1=O	D2 PAM-2 33
CC(C)C(=O)NNC(=O)CN1CCN(c2nc(-c3ccccc3)cs2)CC1	none
COc1cccc(OC)c1C(=O)Nc1ccccc1C(=O)N1CCCC1	none
COC(=O)C(C)Sc1nnc(SC(C)C(=O)OC)s1 (configuration not stated)	D2 antagonist 39.7
CC1CCN(CCOCCOc2ccc(Br)cc2Cl)CC1	none (no result: D2 ag-1, D2 antagonist, D2 PAM-2)
COc1ccccc1OCCn1c(C(C)Oc2ccccc2)nc2ccccc21 (configuration not stated)	none (no result: D2 PAM-1, D2 antagonist, D2 ag-2)
CC(CCc1ccccc1)NC(=O)c1ccccc1 (configuration not stated)	none (no result: D2 ag-1, D2 antagonist)
COC(=O)c1[nH]c2cccc(OC)c2c1NC(=O)CCN1CCC(C(N)=O)CC1	none (no result: D2 PAM-1, D2 ag-2)
COc1ccccc1N1CCN(C2CCCN(C(=O)c3csc(C)n3)C2)CC1 (configuration not stated)	none
O=c1cc(-c2cccs2)oc2ccc(Cl)cc12	none
COc1ccccc1/C=C1\SC(=S)N(CCC(=O)Nc2cc(C)on2)C1=O	none (no result: D2 PAM-2)
Cc1ccccc1S(=O)Cc1ccc(C(=O)NC2CCN(Cc3ccccc3)CC2)o1 (configuration not stated)	D2 antagonist 43.9
O=C(Nc1c(C(=O)N2CCN(c3ccccc3F)CC2)oc2ccccc12)c1cccc(F)c1	none (no result: D2 PAM-1, D2 antagonist, D2 ag-2)
COc1ccccc1Cn1c(-c2ccccc2OC)nc2ccccc21	none
CC(C)c1ccccc1NC(=O)CNCCOc1ccccc1F	D2 ag-1 31, D2 antagonist 46
Cc1nnc(N2CCCC(C(=O)Nc3cccc(C(F)(F)F)c3)C2)c2nn(-c3ccccc3)c(C)c12 (configuration not stated)	none (no result: D2 ag-1, D2 PAM-1, D2 antagonist, D2 ag-2)
COc1ccc(C(CCN2CCN(c3ccccc3)CC2)c2c(O)cc(OC)cc2OC)cc1 (configuration not stated)	D2 antagonist 80
Cc1nc2ccccc2c(=O)n1CCCO	D2 antagonist 31.9
C/C(Cn1cnc([N+](=O)[O-])n1)=N\NC(=O)c1ccccc1	none
CCOC(=O)C1CCCN(C(=O)CSc2ccc(NC(C)=O)cc2)C1 (configuration not stated)	D2 ag-1 34, D2 ag-2 inconclusive
CCc1ccc(CN(C)C(=O)c2cc(S(=O)(=O)N3CCOCC3)ccc2N2CCCC2)cc1	none
CCN(CC)CCn1c(NCc2cccc(OC)c2)nc2ccccc21	D2 antagonist 44
CC(OC(=O)/C=C/c1ccccc1)C(=O)N1CCc2ccccc21 (configuration not stated)	D2 antagonist 30 (no result: D2 ag-1)
C=C(C)COc1ccc(-c2[nH]ncc2-c2ccccc2)c(O)c1	D2 PAM-1 84
COc1ccccc1N1CCN(C(=O)c2ccoc2C)CC1	D2 antagonist 35.0
O=C(CCN1CCCO1)N1CCCC(N2CCN(c3ccccc3F)CC2)C1 (configuration not stated)	none
Cc1cccc(S(=O)Cc2ccc(C(=O)NC3CCN(Cc4ccccc4)CC3)o2)c1 (configuration not stated)	D2 antagonist 44.4
CC1(C)C(C=C(Cl)Cl)C1C(=O)N/N=C/c1ccccc1F (configuration not stated)	D2 antagonist 60
Cc1cc(C)nc(Nc2n[nH]c(Cc3ccccc3)n2)n1	D2 ag-1 44.8 (no result: D2 PAM-1, D2 ag-2)
CCC(=O)N1CCc2cc(Br)cc(S(=O)(=O)N3CCN(c4cccc(Cl)c4)CC3)c21	none (no result: D2 PAM-1, D2 antagonist, D2 ag-2)
CC(=O)Nc1cc(C(=O)NCc2ccc(F)cc2)ccc1Sc1ccc(C)cc1	none (no result: D2 PAM-1, D2 antagonist, D2 ag-2)
CCOC(=O)c1c(C)[nH]c(N=Nc2cccc(C)c2)c1C	D2 antagonist 33
CCCCn1c(-c2ccc(OC(F)F)cc2)nc2c1c(=O)[nH]c(=O)n2CC(C)C	D2 PAM-2 33
CCOc1ccc(C(=O)O/N=C(\N)c2ccccn2)cc1	D2 PAM-1 55, D2 ag-2 inconclusive
CCCOc1ccc(CSc2nnc(CCC)n2N)cc1	none
CCOc1ccc(-n2c(=O)c3c(C)c(C)sc3n(CC(=O)NCCc3ccccc3)c2=O)cc1	none (no result: D2 ag-1, D2 PAM-1, D2 antagonist, D2 ag-2)
CCN(C(=O)CSc1nc2ccccc2n1CC(=O)Nc1ccccc1C)c1ccccc1	none (no result: D2 PAM-1, D2 antagonist, D2 ag-2)
CC(=O)c1ccc(NC(=O)c2cnc(N3CCCC3)nc2C)cc1	none (no result: D2 ag-1, D2 PAM-1, D2 antagonist, D2 ag-2)
